Consider 8 compounds from the supplement of paper PMC9262897, “Low-cost anti-mycobacterial drug discovery using engineered E. coli” (Nature Communications, 2022).

The subject of the assay is E. coli TESEC Mtb Alr. Briefly: growth (OD600 after 10 h); higher = more growth (less inhibition). As to conditions: compound 0.1 mM. The protocol: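 TESEC Mtb Alr E. coli, or the Alr+ wild-type control, in 384-well plates with Prestwick library compounds at 0.1 mM and 1% DMSO, across arabinose induction levels of 1E3 to 1E7 nM. Growth is read as OD600 after 10 h at 37 °C in triplicate biological replicates.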

Setting [1] is: arabinose 1000 nM, raw OD600 reference: median of DMSO wells 0.294, cell-free background 0.041.
Where [2] appears, read: arabinose 10000 nM, raw OD600 reference: median of DMSO wells 0.264, cell-free background 0.041.
Setting [3] is: arabinose 100000 nM, raw OD600 reference: median of DMSO wells 0.201, cell-free background 0.041.
The mark [4] stands for this setting: arabinose 1000000 nM, raw OD600 reference: median of DMSO wells 0.193, cell-free background 0.041.
Where [5] appears, read: arabinose 10000000 nM, raw OD600 reference: median of DMSO wells 0.146, cell-free background 0.041.

Structures are written as SMILES. Structures can show the parent of a compound that is named as a salt. ± gives the standard deviation of the averaged measurements.

Regarding `OC(CCN1CCCCC1)(c1ccccc1)c1ccccc1` [Pridinol methanesulfonate salt], the growth worked out at 0.299 ± 0.011 under setting [1]; 0.28 ± 0.012 under setting [2]; 0.193 ± 0.0055 under setting [3]; 0.177 ± 0.0082 under setting [4]; 0.151 ± 0.0016 under setting [5].
On the same counts, the results for `O=c1[nH]cnc2c1ncn2[C@H]1CC[C@@H](CO)O1` [Didanosine] are 0.293 ± 0.023, 0.27 ± 0.0051, 0.16 ± 0.015, 0.149 ± 0.0069 and 0.199 ± 0.0058.
For `COc1cc(-c2ccc(=O)[nH]n2)ccc1OC(F)F` [Zardaverine], in that order: 0.173 ± 0.0042, 0.188 ± 0.013, 0.17 ± 0.021, 0.171 ± 0.0067 and 0.147 ± 0.0091.
For the compound `Cc1ccc(N(CC2=NCCN2)c2cccc(O)c2)cc1` [Phentolamine hydrochloride], the growth is, setting by setting: under setting [1], 0.287 ± 0.0088; under setting [2], 0.27 ± 0.0075; under setting [3], 0.2 ± 0.0085; under setting [4], 0.173 ± 0.0079; under setting [5], 0.161 ± 0.0026.
On the same counts, the results for `Oc1c(Cl)cc(Cl)c(Cl)c1Cc1c(O)c(Cl)cc(Cl)c1Cl` [Hexachlorophene] are 0.04387 ± 0.00038, 0.0445 ± 0.00086, 0.04433 ± 0.00015, 0.04387 ± 5.8e-05 and 0.0464 ± 0.0029.
On the same counts, the results for `O=C(O)Cc1ccccc1Nc1c(Cl)cccc1Cl` [Diclofenac sodium] are 0.137 ± 0.0017, 0.132 ± 0.0064, 0.149 ± 0.006, 0.103 ± 0.004 and 0.131 ± 0.0017.
On the same counts, the results for `Cc1cc(C(=O)NNCc2ccccc2)no1` [Isocarboxazid] are 0.319 ± 0.014, 0.28 ± 0.0081, 0.234 ± 0.0096, 0.198 ± 0.0079 and 0.158 ± 0.0025.
Take `COCCCC/C(=N\OCCN)c1ccc(C(F)(F)F)cc1` [Fluvoxamine maleate]: the growth is, setting by setting: under setting [1], 0.274 ± 0.0066; under setting [2], 0.26 ± 0.013; under setting [3], 0.214 ± 0.016; under setting [4], 0.133 ± 0.0052; under setting [5], 0.136 ± 0.0081.
